Reference: PubChem BioAssay (NCATS)
Inconclusive results are not listed. Activity calls are given as the source filed them. Calls come from the whole dose curve; as a rule, active = well fitted curve in the direction sought with a large enough effect; inconclusive = small, poorly fitted or top-dose-only effect, or another doubt; inactive = no such curve, though single readings can be large; an effect the other way counts as inactive or inconclusive.

Experiments:
[1] = BET inhibitor-based combinations targeting novel dependencies in MECOM-rearranged (r) AML: SET-2 cell line (AID 2202231); conditions: SET-2 AML cells viability, CellTiter-Glo luminescence, 48 h; viability: active compounds read low, concentration not given here; note: nearly all actives have a fitted effect of over 35% in size;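 for viability: plate controls were DMSO treated cells for no effect and wells without cells for full effect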
Procedure, shortened: (§1)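 Viability of cells (500 per well) is scored by luminescent CellTiter-Glo at 48 hr post-dosing. Eleven-point titrations are normalized to DMSO and empty controls and reduced to AUC values.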

[2] = BET inhibitor-based combinations targeting novel dependencies in MECOM-rearranged (r) AML: OCI-AML3 cell line (AID 2202232); conditions: Potency: OCI-AML3 viability; note: nearly all actives have a fitted effect of over 35% in size
Procedure, shortened: as §1

[3] = BET inhibitor-based combinations targeting novel dependencies in MECOM-rearranged (r) AML: MV-4-11 cell line (AID 2202233); note: nearly all actives have a fitted effect of over 45% in size
Procedure, shortened: (§2)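 Using pin-tool transfer, drugs were added in 11 doses to cells (500/well), incubated 48 hr, and assessed with CellTiter-Glo. Z-AUC is a mean-centring transformation applied separately to each screened line.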

[4] = BET inhibitor-based combinations targeting novel dependencies in MECOM-rearranged (r) AML: HNT-34 cell line (AID 2202234); note: nearly all actives have a fitted effect of over 35% in size
Procedure, shortened: as §2

[5] = BET inhibitor-based combinations targeting novel dependencies in MECOM-rearranged (r) AML: AML-191 cell line (AID 2202236; note: nearly all actives have a fitted effect of over 35% in size)
Procedure, shortened: as §1

[6] = BET inhibitor-based combinations targeting novel dependencies in MECOM-rearranged (r) AML: AML-194 cell line (AID 2202237; note: nearly all actives have a fitted effect of over 40% in size)
Procedure, shortened: as §1
Potency is the fitted concentration of half-maximal effect.

## CN1CCN(c2ccc3nc(-c4cc(C(C)(C)C)c(OCCCC(=O)NCCCN=[N+]=[N-])c(C(C)(C)C)c4)[nH]c3c2)CC1
[1]
  Potency: 10.5 µM (active)
[2]
  Potency: 10.5 µM (active)
[3]
  Potency: 7.42 µM (active)
[4]
  Potency: 9.34 µM (active)
[5]
  Potency: 9.34 µM (active)
[6]
  Potency: 8.33 µM (active)

## O=C1NC(=O)/C(=C/c2ccc3nccc(-c4ccncc4)c3c2)S1
[1]
  Potency: 14.8 µM (active)
[2]
  Potency: 1.05 µM (active)
[3]
  Potency: 0.833 µM (active)
[4]
  Potency: 1.05 µM (active)
[5]
  Potency: 0.934 µM (active)

## CC(C)Cc1ccc([C@@H](C)C(=O)NS(C)(=O)=O)cc1
[1]
  viability: 112% (inactive)
[2]
  Potency: inactive
[3]
  Potency: inactive
[4]
  Potency: inactive
[5]
  Potency: inactive
[6]
  Potency: inactive

## Nc1cc(COc2c(Cl)cc(C[C@H](N)C(=O)O)cc2Cl)c2oc(-c3ccccc3)nc2c1
[1]
  Potency: 11.8 µM (active)
[2]
  Potency: 13.2 µM (active)
[3]
  Potency: 10.5 µM (active)
[4]
  Potency: inactive
[5]
  Potency: 20.9 µM (active)
[6]
  Potency: inactive

## NC(CO)(CO)CCc1ccc(Sc2cccc(OCc3ccccc3)c2)cc1Cl
[1]
  Potency: 18.6 µM (active)
[2]
  Potency: 9.34 µM (active)
[3]
  Potency: 10.5 µM (active)
[4]
  Potency: 18.6 µM (active)
[5]
  Potency: 10.5 µM (active)
[6]
  Potency: 9.34 µM (active)

## O=C(CCCCCCC(=O)N/N=C/c1ccc(N(c2ccccc2)c2ccccc2)cc1)NO
[1]
  Potency: 7.42 µM (active)
[2]
  Potency: 13.2 µM (active)
[3]
  Potency: 4.68 µM (active)
[4]
  Potency: 4.68 µM (active)
[5]
  Potency: 6.61 µM (active)
[6]
  Potency: 7.42 µM (active)

## CCCNC(=O)c1cn2ncnc(Nc3cc(C(=O)NC4CC4)ccc3C)c2c1C
[1]
  viability: 99.9% (inactive)
[2]
  Potency: inactive
[3]
  Potency: inactive
[4]
  Potency: inactive
[6]
  Potency: inactive

## O=[N+]([O-])c1ccc(O)c2ncccc12
[1]
  Potency: 16.6 µM (active)
[2]
  Potency: 14.8 µM (active)
[3]
  Potency: 13.2 µM (active)
[4]
  Potency: 7.42 µM (active)
[5]
  Potency: 8.33 µM (active)
[6]
  Potency: 9.34 µM (active)

## COCCn1c2c([n+](Cc3cnccn3)c1C)C(=O)c1ccccc1C2=O
[1]
  Potency: 1.18 µM (active)
[2]
  Potency: 0.0525 µM (active)
[3]
  Potency: 0.0661 µM (active)
[4]
  Potency: 0.166 µM (active)
[5]
  Potency: 0.148 µM (active)
[6]
  Potency: 0.186 µM (active)

## COc1cc(OC)cc(N2CCN(C(=O)Nc3nc4cc(F)ccc4nc3OC)CC2)c1
[1]
  Potency: 1.32 µM (active)
[2]
  Potency: 1.05 µM (active)
[3]
  Potency: 0.934 µM (active)
[4]
  Potency: 0.833 µM (active)
[5]
  Potency: 0.934 µM (active)
[6]
  Potency: 1.05 µM (active)

## CC(C)c1ccc(Cn2ccc3c4c(N)nc(NC5CC5)nc4ccc32)cc1
[1]
  Potency: 0.468 µM (active)
[2]
  Potency: 1.48 µM (active)
[3]
  Potency: 2.09 µM (active)
[4]
  Potency: 1.32 µM (active)
[5]
  Potency: 1.32 µM (active)
[6]
  Potency: 1.48 µM (active)

## CCN1CCN(Cc2ccc(-c3cc4c(N[C@H](C)c5ccccc5)ncnc4[nH]3)cc2)CC1
[1]
  Potency: 23.5 µM (active)
[2]
  Potency: 20.9 µM (active)
[3]
  Potency: 2.63 µM (active)
[4]
  Potency: 2.63 µM (active)
[5]
  Potency: 18.6 µM (active)
[6]
  Potency: 26.3 µM (active)
